Test results as given in PubChem BioAssay AID1159580 (chemical genetic matrix, 2015).
Hit rate of the full screen: of about 5,500 compounds, about 2,000 (36%) were called active. Roughly 18% stayed inconclusive and do not appear here. Rule as the data show it: active = normalized growth mostly below about 0.91 (no sharp cut-off); inconclusive = no clear call, values can overlap the other calls; inactive = mostly above about 0.92. The list shows a part of the results.

Experiment: chemical genetic growth profiling, strain panel (AID 1159580);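 also: tested at 20 µM; growth read once vehicle control cultures reached saturation at 30 °C; 1 = growth at the plate median or of vehicle wells; lower values mean less growth of the strain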
Details: S. cerevisiae deletion strains, growth OD

Measured: normalized growth

CC1=C(/C=C/C(C)=C/C=C/C(C)=C/C=C/C=C(C)/C=C/C=C(C)/C=C/C2=C(C)CCCC2(C)C)C(C)(C)CCC1
inactive: locus YJR043C, strain POL32, active compounds read low 1.01 | locus YJR066W, strain TOR1, active compounds read low 0.974 | locus YKL009W, strain mrt4, active compounds read low 0.941 | locus YKL068W, active compounds read low 1.01 | locus YKL085W, strain MDH1 (second series), active compounds read low 0.983 | locus YKL085W, strain MDH1, active compounds read low 0.983 | locus YKL160W, strain elf1, active compounds read low 0.927 | locus YKR001C, strain vps1, active compounds read low 0.986 | locus YKR026C, strain gcn3, active compounds read low 0.987 | locus YKR091W, strain srl3, active compounds read low 0.991 | locus YLL001W, strain dnm1, active compounds read low 0.926 | locus YLL026W, active compounds read low 0.999 | locus YLL041C, strain sdh2, active compounds read low 1.03 | locus YLR027C, strain aat2, active compounds read low 0.998 | locus YLR039C, strain RIC1, active compounds read low 0.996 | locus YLR058C, strain SHM2, active compounds read low 1.01 | locus YLR102C, strain apc9, active compounds read low 0.997 | locus YLR113W, strain HOG1, active compounds read low 1.02 | locus YLR221C, strain rsa3, active compounds read low 0.977 | locus YLR258W, strain gsy2, active compounds read low 1.02 | locus YLR262C, strain YPT6 (second series), active compounds read low 0.941 | locus YLR262C, strain YPT6, active compounds read low 0.982 | locus YLR268W, strain sec22, active compounds read low 0.992 | locus YLR320W, strain mms22, active compounds read low 0.994 | locus YLR330W, strain CHS5, active compounds read low 1.01 | locus YLR342W, strain FKS1 (second series), active compounds read low 1.01 | locus YLR342W, strain FKS1, active compounds read low 0.981 | locus YLR357W, strain rsc2, active compounds read low 0.957 | locus YLR370C, strain arc18, active compounds read low 1 | locus YLR371W, strain rom2, active compounds read low 1 | locus YLR384C, strain iki3, active compounds read low 1 | locus YLR418C, strain cdc73, active compounds read low 0.993 | locus YML016C, strain PPZ1, active compounds read low 1 | locus YML032C, strain rad52, active compounds read low 1 | locus YML120C, strain ndi1, active compounds read low 0.962 | locus YML124C, strain tub3, active compounds read low 1 | locus YMR058W, strain fet3, active compounds read low 0.985 | locus YMR078C, strain ctf18, active compounds read low 1.03 | locus YMR125W, strain sto1, active compounds read low 0.929 | locus YMR129W, active compounds read low 0.996 | locus YMR205C, strain PFK2, active compounds read low 0.934 | locus YMR223W, strain ubp8, active compounds read low 1.01 | locus YMR231W, strain pep5, active compounds read low 0.997 | locus YMR263W, strain SAP30, active compounds read low 1.02 | locus YMR307W, strain GAS1, active compounds read low 1.06 | locus YNL067W, strain RPL9B, active compounds read low 1.01 | locus YNL071W, strain lat1, active compounds read low 0.984 | locus YNL153C, strain GIM3, active compounds read low 1.01 | locus YNL183C, strain NPR1, active compounds read low 0.97 | locus YNL209W, strain ssb2, active compounds read low 0.997 | locus YNL233W, strain BNI4, active compounds read low 1.01 | locus YNL248C, strain rpa49, active compounds read low 0.906 | locus YNL250W, strain rad50, active compounds read low 1.02 | locus YNL271C, strain bni1, active compounds read low 0.997 | locus YNL298W, strain CLA4, active compounds read low 0.991 | locus YNL307C, strain MCK1, active compounds read low 1.01 | locus YNL322C, strain KRE1 (second series), active compounds read low 0.993 | locus YNL322C, strain KRE1, active compounds read low 1.01 | locus YNR049C, strain mso1, active compounds read low 1.01 | locus YNR052C, strain pop2, active compounds read low 1 | locus YOL006C, strain TOP1, active compounds read low 1.01 | locus YOL012C, strain htz1 1.24 | locus YOL147C, strain pex11, active compounds read low 1.01 | locus YOR001W, strain rrp6, active compounds read low 1.07 | locus YOR061W, strain CKA2, active compounds read low 1.01 | locus YOR069W, strain VPS5, active compounds read low 1.01 | locus YOR070C, strain gyp1, active compounds read low 1 | locus YOR080W, strain dia2, active compounds read low 0.996 | locus YOR083W, strain WHI5, active compounds read low 0.94 | locus YOR106W, strain vam3, active compounds read low 0.922 | locus YOR136W, strain idh2, active compounds read low 1.02 | locus YOR144C, strain elg1, active compounds read low 1 | locus YOR184W, strain ser1, active compounds read low 1.01 | locus YOR231W, strain MKK1, active compounds read low 1.02 | locus YOR265W, strain rbl2, active compounds read low 0.992 | locus YOR270C, strain vph1, active compounds read low 0.875 | locus YOR290C, strain snf2, active compounds read low 0.953 | locus YOR316C, strain cot1, active compounds read low 1 | locus YPL051W, strain arl3, active compounds read low 1.02 | locus YPL078C, strain atp4, active compounds read low 0.931 | locus YPL106C, strain sse1, active compounds read low 1.03 | locus YPL240C, strain hsp82, active compounds read low 1 | locus YPL241C, strain CIN2, active compounds read low 1.01 | locus YPL256C, strain CLN2, active compounds read low 0.994 | locus YPR119W, strain clb2, active compounds read low 1.01 | locus YPR141C, strain kar3, active compounds read low 1.01 | locus YPR163C, strain tif3, active compounds read low 1 | locus YPR167C, strain met16, active compounds read low 1.01 | strain wtn01, active compounds read low 0.991
